For one test, the system named is TAB113. Briefly: qHTS profiling for inhibitors of Plasmodium falciparum proliferation (AID 504749). Also: potency is read from the fitted curve at half-maximal effect. The following applies: P. falciparum in erythrocytes, SYBR Green DNA, 72 h; series mostly up to 28.7 µM. An outline of the steps:
(§1)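 Each compound contacts P. falciparum-infected red blood cells for 72 h at 37 C; lysis buffer (Tris, EDTA, saponin, Triton X, SYBR Green I) is added and fluorescence measured next morning; values normalized to controls.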

Another test deals with W2. Described as above. Conditions: P. falciparum in erythrocytes, SYBR Green DNA, 72 h; series mostly up to 28.7 µM. An outline of the steps: as §1
Another test concerns CRL-7250. Briefly: Cytotoxic Profiling of Annotated Libraries Using Quantitative High-Throughput Screening (AID 1296008). Also: potency is read from the fitted curve at half-maximal effect. As to max response: % is scaled to controls: 0 for no effect and ±100 for the full control effect. Conditions: Five cell lines viability, CellTiter-Glo ATP luminescence, 48-72 h; max response: hits give low values. The method, boiled down: (§2)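 Cells exposed to compounds for 48 or 72 hr at 37 degrees Celsius. Viability read as ATP-coupled luminescence with CellTiter-Glo after 10 min at room temperature.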
For orientation: ATP-based viability assays read luminescence as a measure of living cells.

For the next test, the system named is HEK293. The description is as above. The following applies: Five cell lines viability, CellTiter-Glo ATP luminescence, 48-72 h; max response: hits give low values. An outline of the steps:
as §2

Test [1] relates to HaCat. The test is described as above. The following applies: Five cell lines viability, CellTiter-Glo ATP luminescence, 48-72 h; max response: hits give low values. The method, boiled down: as §2
For another test, the system named is KB-3-1. The description is as above. Conditions: Five cell lines viability, CellTiter-Glo ATP luminescence, 48-72 h; max response: hits give low values. The method, boiled down: as §2
For a further test, the system named is NIH3T3. Described as above. The following applies: Five cell lines viability, CellTiter-Glo ATP luminescence, 48-72 h; max response: hits give low values. The method, boiled down: as §2
In test [2] the test system is HACAT. The test can be described thus: qHTS assay to identify novel small-molecules to repurpose for Merkel cell carcinoma treatment (AID 1296009). The following applies: MCC and control cell lines, CellTiter-Glo viability, 72 h. An outline of the steps: (§3)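 Dose-response viability screen; 72 hr exposure at 37 degree celsius; CellTiter-Glo added, 10 min room temperature, luminescence read; RLUs scaled between no-cell and DMSO wells.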
Background: qHTS replaces the single test concentration by a dilution series.

In the next test the test system is HEK293T. The test is described as above. Conditions: MCC and control cell lines, CellTiter-Glo viability, 72 h; at 44.8 µM (top of the series) unless noted. The method, boiled down:
as §3

For the next test, the system named is TAB165. Briefly: qHTS profiling for inhibitors of Plasmodium falciparum proliferation (AID 504749). Also: potency is read from the fitted curve at half-maximal effect. The following applies: P. falciparum in erythrocytes, SYBR Green DNA, 72 h; series mostly up to 28.7 µM. An outline of the steps:
as §1

The mark [3] stands for this setting: at 44.8 µM (top of the series) unless noted.

Each structure is given as a SMILES string. “And” between values parts separate entries of the source, which are not always exact repeats. Identical values can stand only once. Results filed as inconclusive are left out. A structure can be active in one record and inactive in another. Unmarked numbers belong to inactive results. The source made the active and inactive calls. Calls follow the shape of the dose curve; as a rule, active = well fitted inhibition curve with a large enough effect; inconclusive = small, poorly fitted or top-dose-only effect; inactive = flat fitted curve, though single readings scatter.
Also: nearly all actives have a fitted effect of over 60% in size.

For the compound `CN1CCC[C@@H]1Cc1c[nH]c2ccc(CCS(=O)(=O)c3ccccc3)cc12`, the Potency entry with TAB113 was “inactive”. Further, the Potency in the test on W2 is 4.78 µM (active). Moreover, the compound was classed as inactive in the test on CRL-7250, in the test with HEK293, in the test on HaCat [1], with KB-3-1, in the test on NIH3T3 and in the test on HACAT [2] (setting [3]). The result in the test with HEK293T was inactive. Moreover, the max response in the test with HEK293 was -1.58%; in the test on KB-3-1 it was -5.28%; in the test on NIH3T3, -4.41%.

For the compound `CCCCOc1cc(C(=O)OCCN(CC)CC)ccc1N`, the Potency result in the test on TAB113, in the test on TAB165 and in the test with W2 was “inactive” each time. The max response in the test with CRL-7250 is -0.166%; in the test on HEK293 it was -17.2% and -4.15%; in the test on HaCat [1], 1.81%; in the test with KB-3-1 it was 6.85%. In addition, the outcome in the test with CRL-7250, in the test on HaCat [1], in the test on NIH3T3 and with HACAT [2] (setting [3]) was inactive. Besides, the Potency with KB-3-1 is 4.95 µM (active).

Regarding `C[C@@H]1C[C@H]2[C@@H]3C[C@H](F)C4=CC(=O)C=C[C@]4(C)[C@@]3(F)[C@@H](O)C[C@]2(C)[C@@]1(O)C(=O)CO`, the max response with CRL-7250 was -4.29%; in the test on HEK293 it was -7.17%; in the test on HaCat [1], -8.88% and 2.84%; in the test on KB-3-1 it was 18.2%; in the test on NIH3T3 it was -2.74% and -3.01%. In addition, the outcome in the test with CRL-7250, in the test on HEK293, in the test with KB-3-1 and in the test on HEK293T was inactive.

Regarding `O=c1[nH]cnc2c1ncn2[C@@H]1O[C@H](CO)[C@@H](O)[C@H]1O`, the max response in the test with CRL-7250 was -10.1% and -4.73%; in the test with HEK293, 3.98%; in the test on NIH3T3, 0.16%. Further, the call with HEK293, with HaCat [1], in the test with NIH3T3, in the test on HACAT [2] (setting [3]) and in the test on HEK293T was inactive.

On to `CCOC(CN1CCN(CC(C)C(=O)c2ccccc2)CC1)c1ccccc1` (stereo not given), for which the Potency in the test on W2 is 10.7 µM (active). Also, the max response in the test with CRL-7250 is -5.72%; with HEK293, -4.15%; in the test on HaCat [1] it was -8.79%; with KB-3-1 it was 0.981% and -11.3%; in the test on NIH3T3, -6.68%. Also, the outcome in the test on HaCat [1] and in the test with NIH3T3 was inactive. In addition, the outcome in the test with HACAT [2] (setting [3]) was “inactive [at 17.4 µM]”.

On to `C[C@@H]1CN(c2c(F)c(F)c3c(=O)c(C(=O)O)cn(C4CC4)c3c2F)C[C@H](C)N1`, for which the Potency result in the test on TAB113, with TAB165 and in the test with W2 was “inactive” each time. Moreover, the max response is -3.49% and -4.42% in the test with CRL-7250; -18.5% and -5.83% with HEK293; -12.7% in the test with KB-3-1; -2.2% and -0.725% in the test with NIH3T3. In addition, the result with HaCat [1], with KB-3-1, in the test on HACAT [2] (at 9.27 µM (top of the series)) and with HACAT [2] (at 17.4 µM (top of the series)) was inactive.

In the case of `O=C(CCCN1CCN(c2ccccn2)CC1)c1ccc(F)cc1`, the Potency entry with TAB113, with TAB165 and in the test on W2 was “inactive” throughout. For the same compound, the max response in the test with CRL-7250 was -29%; in the test on HEK293 it was -14.9%; in the test on HaCat [1] it was -5.51% and 4.13%; in the test on KB-3-1, 7.83% and 2.47%; with NIH3T3, -7% and 0.386%. For the same compound, the call in the test with CRL-7250 was inactive.

Take `CN(C)CC[C@@H](c1ccc(Cl)cc1)c1ccccn1`: the max response was 4.72% in the test on CRL-7250, -2.7% in the test with HEK293, 0.999% in the test with HaCat [1] and -22.8% in the test with KB-3-1. Moreover, in the test with NIH3T3, the compound was classed as inactive.

In the case of `CC(C(O)c1ccc(O)cc1)N1CCC(Cc2ccccc2)CC1` (stereo not given), the Potency in the test on TAB165 was 8.91 µM (active); with W2 it was 4.26 µM (active). The max response in the test with CRL-7250 was -1.07%; in the test with HaCat [1], -22.6%; in the test on KB-3-1 it was -5.14%; in the test on NIH3T3 it was -2.06% and 3.27%. Besides, the result with CRL-7250, in the test on HaCat [1] and with KB-3-1 was inactive. Moreover, the outcome with HACAT [2] (setting [3]) is “inactive [at 17.4 µM]”.

In the case of `NC(=O)c1ncn([C@@H]2O[C@H](CO)[C@@H](O)[C@H]2O)c1N`, the max response in the test on CRL-7250 was -9.1%; with HEK293, -5.61%; in the test with HaCat [1], -15%; in the test with KB-3-1 it was 12%; in the test with NIH3T3, -10.7%.

As to `CC1=C(CC(=O)O)c2cc(F)ccc2/C1=C\c1ccc(S(C)(=O)=O)cc1`, the max response with CRL-7250 was -16.5%; with HEK293 it was -17.6%; in the test on HaCat [1], -12.4%; in the test with KB-3-1 it was -9.19%; in the test with NIH3T3, -5.99%.

Take `Cn1c(=O)c2c(ncn2CC2OCCO2)n(C)c1=O`: the Potency result in the test with TAB113, in the test with TAB165 and with W2 was “inactive” in each case. In addition, the max response with CRL-7250 was -4.54% and 1.94%; with HaCat [1] it was -3.76%; in the test on KB-3-1, 6.93% and 8.78%; in the test on NIH3T3, 0.911%. The compound was called inactive with HEK293, with HaCat [1], in the test on NIH3T3, in the test on HACAT [2] (setting [3]) and in the test with HEK293T.

Consider `CC[N+](CC)(CC)CCOc1ccc(/C=C/c2ccccc2)cc1`, for which the Potency is 1.06 µM (active) with CRL-7250, 4.73 µM (active) with HEK293 and 8.41 µM (active) in the test on HaCat [1]. The max response was -18.6% and -29.7% in the test on KB-3-1; -21.5% with NIH3T3.

With `CC(C)(C(=O)O)c1ccc(C(O)CCCN2CCC(C(O)(c3ccccc3)c3ccccc3)CC2)cc1` (stereo not given), the values for the max response in the test on CRL-7250 and with HEK293 were -9.99% and 4.11%, respectively. For the same compound, the outcome in the test with CRL-7250, with HEK293, with HaCat [1], in the test on NIH3T3, with HACAT [2] (setting [3]) and with HEK293T was inactive.

On to `Cc1cc2nc3c(=O)[nH]c(=O)nc-3n(C[C@H](O)[C@H](O)[C@H](O)CO)c2cc1C`, for which the result with CRL-7250 was inactive. For the same compound, the max response was -5.47% in the test with HEK293; -19.1% in the test on HaCat [1]; -1.52% and 0.485% in the test with KB-3-1; 4.08% in the test on NIH3T3.

With `CN1CCOC(c2ccccc2)c2ccccc2C1` (stereo not given), the max response in the test on CRL-7250 is 2.8%; in the test with HEK293, -2.69%; with HaCat [1], -15.1% and -5.19%; with NIH3T3, 2.98%. For the same compound, the compound was classed as inactive in the test on CRL-7250, in the test with HEK293, in the test on NIH3T3 and in the test with HEK293T.

Take `CC(C)(O)c1ccccc1CC[C@@H](SCC1(CC(=O)O)CC1)c1cccc(/C=C/c2ccc3ccc(Cl)cc3n2)c1`: the max response in the test on CRL-7250 is -23.3%; with HEK293, 4.81%; in the test with KB-3-1 it was -11.2% and 6.98%; in the test with NIH3T3 it was -22.4%. For the same compound, the result in the test with HaCat [1], with NIH3T3 and with HACAT [2] (setting [3]) was inactive.
